“And” between values parts separate entries of the source, which are not always exact repeats. Equal entries are not always repeated. Inconclusive results are not listed. The source made the active and inactive calls. Calls follow the shape of the dose curve; as a rule, active = well fitted curve in the direction sought with a large enough effect; inconclusive = small, poorly fitted or top-dose-only effect, or another doubt; inactive = no such curve, though single readings can be large; an effect the other way counts as inactive or inconclusive.
What was measured:
[1] = Cell Viability - N2a (AID 540); details: N2a mouse neuroblastoma cell viability; activity change, negative = cytotoxicity: at 92.2 µM (top of the series);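 also: cells exposed to compound for 40 h at 37 °C; plate controls were DMSO alone for no effect and tamoxifen control for full effect; nearly all actives have a fitted effect of over 45% in size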
How it was run: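 First, 1500 N2a cells per well incubate 5 hr at 37 °C; next, compounds are added and incubated 40 hr at 37 °C; finally CellTiter-Glo is added and luminescence read after 20 min, with AC50 derived by Hill modeling.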

[2] = Cellular Toxicity (caspase-3) Jurkat (AID 655); details: Jurkat caspase-3 activation, luminescence; caspase-3 activation: at 92.2 µM (top of the series), DMSO = 0%, tamoxifen = 100%;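 also: cells exposed to compound for 16 h at 37 °C before reading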
How it was run: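 Jurkat cells (5000/well) in complete medium were treated with compounds for 16 hr at 37 °C, then Caspase-Glo 3/7 luminescence was read after 20 min at room temperature. Data normalized to DMSO (basal) and 100 uM tamoxifen (100%); AC50 from Hill fit.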

[3] = Cellular Toxicity (caspase-3) NIH 3T3 (AID 666);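 also: caspase signal read after 16 h compound exposure; 0% = DMSO basal and 100% = 100 µM tamoxifen stimulation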
How it was run: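 Concentration-response qHTS in NIH 3T3 mouse fibroblasts scores caspase-3/7 activation as rising luminescence after 16 hr compound exposure. Signals are scaled between DMSO-only and 100 uM tamoxifen.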

[4] = MultiTox-Fluor Cytotoxicity Assay - LYMP1-001 - Dead Cells (AID 946);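 also: 0% = DMSO and 100% = tetraoctylammonium bromide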
How it was run: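 Seed 2500 LYMP1-001 cells/well, incubate 5 hr at 37 C; add compound, 16 hr at 37 C; add MultiTox-Fluor reagent, 60 min RT; read dead-cell fluorescence Ex/Em=485/520. Normalize to DMSO and 15 uM tetraoctylammonium bromide.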

[5] = Cell Viability - LYMP1-003 - Assay at 24 hr (AID 963);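 also: plate controls were DMSO only for no effect and tetraoctylammonium bromide positive control for full effect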
How it was run: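 Acute toxicity in LYMP1-003 lymphoblastoid cells: 24 hr compound treatment at 37 C, ATP measured with CellTiter-Glo after 30 min at room temperature. AC50 derived by fitting the Hill equation to qHTS titrations.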

[6] = Cell Viability - LYMP1-003 - Assay at 40 hr (AID 964); also: % is scaled to controls: 0 for no effect and ±100 for the full control effect; nearly all actives have a fitted effect of over 60% in size
How it was run: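 This qHTS cytotoxicity screen treats human lymphoblastoid cells (LYMP1-003) with compounds for 40 hr and quantifies cellular ATP via luciferase luminescence.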

[7] = Cell Viability - LYMP2-009 (AID 968); also: nearly all actives have a fitted effect of over 55% in size; also: potency is read from the fitted curve at half-maximal effect
[8] = Cell Viability - LYMP2-011 (AID 969); also: nearly all actives have a fitted effect of over 60% in size; also: potency is read from the fitted curve at half-maximal effect
How it was run: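 Acute toxicity is scored as a concentration-dependent drop in intracellular ATP of a human lymphoblastoid line after 24 hr treatment. Values are AC50s modeled with the Hill equation.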

[9] = Cell Viability - LYMP2-019 (AID 973); also: nearly all actives have a fitted effect of over 55% in size; also: potency is read from the fitted curve at half-maximal effect;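 as to activity change, negative = cytotoxicity: 0% = DMSO alone and full effect = 92 µM tetraoctylammonium bromide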
How it was run: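 Cells plated at 2500/well and allowed 5 hr at 37 C before compound addition. After 24 hr incubation, CellTiter-Glo reagent was added, plates sat 30 min at room temperature, and luminescence was recorded.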

[10] = Cell Viability - LYMP2-002 (AID 977);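 also: compound exposure lasted 24 h at 37 °C; plate controls were DMSO only for no effect and 92 µM tetraoctylammonium bromide for full effect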
How it was run: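 Cytotoxicity is scored as concentration-dependent loss of cellular ATP in a human lymphoblastoid line after 24 hr compound treatment at 37 C. AC50 is obtained by modelling concentration-response data with the Hill equation.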

[11] = Cell Viability - LYMP2-006 (AID 978); also: % is scaled to controls: 0 for no effect and ±100 for the full control effect; nearly all actives have a fitted effect of over 60% in size
How it was run: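 Human lymphoblastoid cells, 2500 per well, were preincubated 5 hr at 37 C, then exposed to compounds for 24 hr at 37 C in complete medium. Viability was read as intracellular ATP by CellTiter-Glo luminescence; AC50 from Hill-equation fits of qHTS concentration-response data.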

[12] = Cell Viability - LYMP2-014 (AID 983);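 also: plate controls were DMSO only for no effect and 92 µM tetraoctylammonium bromide for full effect; nearly all actives have a fitted effect of over 50% in size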
How it was run: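 Decrease in intracellular ATP after 24 hr treatment at 37 C, measured by luciferase luminescence, indicated cytotoxicity. Concentration-response data were fitted with the standard Hill equation to give AC50.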

[13] = Cell Viability - LYMP2-022 (AID 987); also: nearly all actives have a fitted effect of over 55% in size; also: potency is read from the fitted curve at half-maximal effect
How it was run: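 Acute toxicity in a human lymphoblastoid line is scored as decreased intracellular ATP after 24 hr compound treatment at 37 C. ATP is measured by CellTiter-Glo luminescence; curves are fitted with the Hill equation to give AC50.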

[14] = qHTS assay for environmental chemicals that activate the Aryl hydrocarbon Receptor (AhR) signaling pathway (AID 651777); details: 1A2-DRE human hepatoma cells, luciferase, 24 h; activation: active compounds read high; also: % of control where 0% means no effect; nearly all actives have a fitted effect of over 15% in size
How it was run: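 Following a 24 hr incubation with test chemicals at 37 C and 5% CO2, 1A2-DRE human hepatoma cells received One-Glo reagent; after 30 min at room temperature, luciferase output reflected CYP1A2 induction via AhR.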

[15] = target: Peroxisome proliferator-activated receptor alpha (Homo sapiens) (UniProt Q07869); experiment: qHTS assay for small molecule agonists of the peroxisome proliferator-activated receptor alpha (PPARalpha) signaling pathway (AID 651778); details: PathHunter PPARalpha complementation, chemiluminescence, 6 h; active compounds read high; also: % of control where 0% means no effect
Chain of Peroxisome proliferator-activated receptor alpha (Homo sapiens) (Q07869 whole entry, looked up): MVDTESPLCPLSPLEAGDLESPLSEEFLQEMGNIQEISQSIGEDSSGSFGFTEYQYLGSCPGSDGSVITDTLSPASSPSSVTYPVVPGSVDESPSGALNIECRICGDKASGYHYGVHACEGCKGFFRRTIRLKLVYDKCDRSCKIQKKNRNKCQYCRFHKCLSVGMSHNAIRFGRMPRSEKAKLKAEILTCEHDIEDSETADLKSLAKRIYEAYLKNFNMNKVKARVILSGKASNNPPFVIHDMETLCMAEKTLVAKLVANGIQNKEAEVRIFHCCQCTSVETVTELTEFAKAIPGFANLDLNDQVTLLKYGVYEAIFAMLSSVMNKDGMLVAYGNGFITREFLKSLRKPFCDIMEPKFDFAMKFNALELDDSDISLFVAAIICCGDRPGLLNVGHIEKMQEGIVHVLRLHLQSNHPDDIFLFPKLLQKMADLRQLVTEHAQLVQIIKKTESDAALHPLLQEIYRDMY
How it was run: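 Chemiluminescence from complemented enzyme reported PPARalpha activation in cells after 6 hr of compound treatment at 37 C. The detection reagent was incubated for 60 min at room temperature, and compounds were scored as agonists.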

[16] = qHTS assay for cell viability of the p53RE-bla HCT-116 cell line (AID 743292); also: % is scaled to controls: 0 for no effect and ±100 for the full control effect; nearly all actives have a fitted effect of over 55% in size
How it was run: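 After plating at 4,000 cells per well and a 5 h rest at 37 C, HCT-116 cells carrying p53RE-bla received test chemicals in DMSO. Sixteen hours later at 37 C, CellTiter-Glo was added and luminescence recorded following 30 min at room temperature.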

[17] = Cell Viability - LYMP2-010 (AID 981); also: nearly all actives have a fitted effect of over 55% in size; also: potency is read from the fitted curve at half-maximal effect
How it was run: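 Acute toxicity is scored as a concentration-dependent loss of cellular ATP in human lymphoblastoid cells after 24 hr compound exposure in complete medium. Tetraoctylammonium bromide is the positive control.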

[18] = Cell Viability - LYMP2-020 (AID 986); also: nearly all actives have a fitted effect of over 55% in size; also: potency is read from the fitted curve at half-maximal effect
How it was run: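 Acute cytotoxicity in a human lymphoblastoid line is scored as a concentration-dependent fall in cellular ATP after 24 hr at 37 C in complete medium. The positive control is tetraoctylammonium bromide, and potency is given as Hill-fit AC50.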

[19] = Cell Viability - Renal Proximal Tubule (AID 545);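 also: cells exposed to compound for 40 hours; nearly all actives have a fitted effect of over 40% in size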
How it was run: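 Primary rat renal proximal tubule cells (1000/well) were treated with compounds for 40 hr at 37 °C in complete medium. Intracellular ATP was measured by CellTiter-Glo luminescence, and AC50 values came from Hill-equation fits of concentration-response data.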

[20] = Cellular Toxicity (caspase-3) Renal Proximal Tubule (AID 667);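 also: cells exposed to compound for 16 hours at 37 °C before detection; 0% = DMSO basal and 100% = 10 µM staurosporine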
How it was run: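 Primary rat proximal tubule cells, 1000/well, 5 h plating at 37 °C, then compound 16 h at 37 °C. Caspase-Glo 3/7 reagent, 1 h RT, luminescence. Normalized to DMSO (basal) and 10 uM staurosporine (100%); Hill-fit AC50.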

ClP(Cl)(Cl)(Cl)Cl
inactive: Potency [1] | caspase-3 activation [2] 0.993% | Potency [3] | outcome [4] | outcome [5] | Potency [6] | Potency [7] | Potency [8] | Potency [9] | Potency [10] | Potency [11] | Potency [12] | Potency [13] | activation [14] -0.379% | max response [15] 0.162% | Potency [16]

COC(=O)Nc1cccc(OC(=O)Nc2cccc(C)c2)c1
inactive: Potency [1] | caspase-3 activation [2] 1.17% | Potency [3] | outcome [4] | outcome [5] | Potency [6] | Potency [7] | Potency [8] | Potency [9] | Potency [10] | Potency [11] | Potency [17] | Potency [18] | max response [15] -6.94%

Clc1cccc(Cl)c1
inactive: Potency [1] | outcome [19] | caspase-3 activation [2] -0.0419% | Potency [3] | outcome [4] | outcome [5] | Potency [6] | Potency [8] | Potency [9] | Potency [10] | Potency [11] | Potency [17] | Potency [12] | Potency [13] | activation [14] -1.27% | max response [15] -0.108% | Potency [16]

Cl/C=C/Cl
inactive: Potency [1] | caspase-3 activation [2] -1.85% | Potency [3] | outcome [20] | outcome [5] | Potency [7] | Potency [8] | Potency [9] | Potency [11] | Potency [17] | Potency [12] | Potency [18] | activation [14] 0.896% | max response [15] -4.81% | Potency [16]

COC(=O)c1ccccc1N
inactive: Potency [1] | caspase-3 activation [2] 1.63% | Potency [3] | outcome [20] | Potency [6] | Potency [7] | Potency [8] | Potency [11] | Potency [17] | Potency [13] | activation [14] 1.96% | max response [15] -6.67%

CSSC
inactive: Potency [1] | outcome [19] | caspase-3 activation [2] -0.115% | Potency [3] | outcome [5] | Potency [6] | Potency [7] | Potency [8] | Potency [9] | Potency [10] | Potency [11] | Potency [17] | Potency [18] | Potency [13] | max response [15] -6.95% | Potency [16]

S=C1NCCN1
inactive: Potency [1] | outcome [19] | caspase-3 activation [2] 0.9% | Potency [3] | outcome [4] | outcome [5] | Potency [6] | Potency [7] | Potency [9] | Potency [11] | Potency [17] | Potency [12] | Potency [18] | Potency [13] | activation [14] 4.55% and -3.06% | max response [15] -2.28% and 8.96%

C=CC#N
inactive: Potency [1] | outcome [19] | caspase-3 activation [2] -0.0463% | Potency [3] | outcome [20] | outcome [4] | outcome [5] | Potency [6] | Potency [7] | Potency [8] | Potency [9] | Potency [10] | Potency [11] | Potency [17] | Potency [12] | Potency [18] | Potency [13] | activation [14] 2.03% | max response [15] -1.02%

[N-]=[N+]=[N-]
inactive: outcome [19] | caspase-3 activation [2] 1.16% | Potency [3] | outcome [20] | outcome [5] | Potency [6] | Potency [7] | Potency [8] | Potency [9] | Potency [10] | Potency [11] | Potency [12] | Potency [18] | max response [15] -3.11% | Potency [16]

Cc1ccc(N=C=O)cc1N=C=O
inactive: Potency [1] | outcome [19] | caspase-3 activation [2] 0.0584% | Potency [3] | outcome [20] | outcome [4] | Potency [6] | Potency [7] | Potency [8] | Potency [9] | Potency [10] | Potency [11] | Potency [17] | Potency [12] | Potency [18] | Potency [13] | max response [15] -6.43% and 0.39% | Potency [16]

O=C(Cl)c1ccccc1F
inactive: Potency [1] | caspase-3 activation [2] 2.05% | Potency [3] | outcome [20] | outcome [4] | outcome [5] | Potency [6] | Potency [7] | Potency [8] | Potency [9] | Potency [10] | Potency [11] | Potency [17] | Potency [12] | Potency [18] | Potency [13] | activation [14] 4.83% | max response [15] -1.25%

C=C(Cl)CCl
inactive: Potency [1] | caspase-3 activation [2] 1.48% | Potency [3] | outcome [20] | outcome [4] | outcome [5] | Potency [6] | Potency [7] | Potency [8] | Potency [9] | Potency [10] | Potency [11] | Potency [17] | Potency [12] | Potency [18] | Potency [13] | Potency [16]

CCNCC
inactive: Potency [1] | outcome [19] | caspase-3 activation [2] 0.736% | Potency [3] | outcome [20] | outcome [4] | outcome [5] | Potency [8] | Potency [9] | Potency [10] | Potency [11] | Potency [17] | Potency [12] | Potency [18] | Potency [13] | activation [14] -0.962% | max response [15] 7.15% | Potency [16]

CC(=O)CCC(C)=O
inactive: Potency [1] | caspase-3 activation [2] 0.378% | Potency [3] | outcome [20] | outcome [4] | outcome [5] | Potency [6] | Potency [7] | Potency [8] | Potency [9] | Potency [10] | Potency [11] | Potency [17] | Potency [12] | Potency [18] | Potency [13] | activation [14] 1.06% | Potency [16]

OC[P+](CO)(CO)CO
active: Potency [7] 25.1 µM | Potency [8] 39.8 µM | Potency [9] 15.8 µM | Potency [17] 20 µM | Potency [18] 12.6 µM | Potency [13] 12.6 µM
inactive: Potency [1] | outcome [19] | caspase-3 activation [2] 16.2% | outcome [4] | outcome [5] | activation [14] -0.473% and -0.989% | max response [15] -6.87% and -1.39%

CN(C)c1ccccc1
inactive: Potency [1] | Potency [3] | outcome [20] | outcome [4] | outcome [5] | Potency [6] | Potency [8] | Potency [9] | Potency [10] | Potency [11] | Potency [17] | Potency [18] | max response [15] -1.79% | Potency [16]

O=[N+]([O-])c1ccccc1O
inactive: Potency [1] | outcome [19] | caspase-3 activation [2] 1.37% | outcome [20] | outcome [5] | Potency [6] | Potency [7] | Potency [8] | Potency [9] | Potency [10] | Potency [11] | Potency [17] | Potency [12] | Potency [18] | Potency [13] | activation [14] 0.0323% | max response [15] -0.691% | Potency [16]

Reference: PubChem BioAssay (NCATS)
